In the library only some 12% were active in any assay of this set; here they are far more common.
PLK1 PBD block = blocks phosphopeptide binding to human PLK1 polo-box domain; Potency, µM, without a hit: max response, negative = inhibition, hits mostly inhibitors; Plk1 PBD binding of FITC phosphopeptide, fluorescence polarization; AID 720504; P53350; hit rate 2.8% among 360,000; further: series mostly up to about 57 µM; on the % scale 0 is the no-effect control and ±100 the full control effect; nearly all actives have a fitted effect of over 65% in size
Target sequence (P53350 whole entry, looked up, the tested form may be a part): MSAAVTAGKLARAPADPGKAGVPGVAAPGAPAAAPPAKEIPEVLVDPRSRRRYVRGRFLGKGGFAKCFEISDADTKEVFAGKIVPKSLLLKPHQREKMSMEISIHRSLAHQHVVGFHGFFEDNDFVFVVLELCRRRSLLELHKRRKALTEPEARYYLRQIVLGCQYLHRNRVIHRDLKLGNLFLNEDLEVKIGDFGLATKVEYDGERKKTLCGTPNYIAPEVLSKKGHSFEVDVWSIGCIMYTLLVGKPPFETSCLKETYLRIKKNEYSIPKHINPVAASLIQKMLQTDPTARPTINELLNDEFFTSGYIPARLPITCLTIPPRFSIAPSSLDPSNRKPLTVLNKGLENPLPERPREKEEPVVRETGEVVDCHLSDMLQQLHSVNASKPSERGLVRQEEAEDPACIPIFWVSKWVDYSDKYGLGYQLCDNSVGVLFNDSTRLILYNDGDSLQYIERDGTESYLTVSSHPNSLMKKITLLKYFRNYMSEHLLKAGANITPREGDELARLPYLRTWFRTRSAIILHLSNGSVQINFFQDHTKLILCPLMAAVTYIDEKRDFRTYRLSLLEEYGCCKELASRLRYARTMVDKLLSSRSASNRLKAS
Sfp PPTase inh = Sfp phosphopantetheinyl transferase inhibition; Q9F4F7; Biochemical Sfp PPTase activity, qHTS; Potency, µM, inactives show largest response in the series, negative = inhibition, usual class: inhibitors; hit rate 3.5% among 310,000; AID 1490;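 further: the enzyme is Sfp with the accession as filed and its product quenches rhodamine fluorescence; 0% = enzyme reaction without inhibitor and -100% = no enzyme wells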
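With Hepes-Na pH 7.6 buffer containing 10 mM MgCl2, Sfp (15 nM) modified BHQ-2-YbbR (12.5 uM) using rhodamine-CoA (5 uM). Two reads 30 minutes apart at 525/598 nm yielded each well's rate.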
HP1b binding inh = inhibitors of HP1-beta chromodomain binding to methylated histone tails; AID 540317; Potency, µM (highest dose often 114 µM), without a hit: at the top dose activity change, negative = inhibition, hits mostly inhibitors; AlphaScreen HP1-beta / biotin-H3K9me3 peptide binding; hit rate 0.56% among 390,000; further: nearly all actives have a fitted effect of over 70% in size
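Compound inhibition of the preformed complex between 50 nM HP1-beta and 50 nM biotinylated H3K9me3 peptide was read by AlphaScreen. Buffer was PBS pH 7.4 with 0.01% Tween-20. Incubations ran 30 min at room temperature, with 10 ug/mL donor/acceptor beads.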
BAZ2B block = inhibitors of human BAZ2B bromodomain; Potency, µM (doses to about 114 µM), for the others: at the highest dose activity change, negative = inhibition, hits mostly inhibitors; hit rate 4.4% among 360,000; Q9UIF8; AlphaScreen BAZ2B-H3K14Ac peptide displacement; AID 504333; further: on the % scale 0 is the no-effect control and ±100 the full control effect; nearly all actives have a fitted effect of over 60% in size
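Multi-concentration screen (max 110 uM) measuring displacement of acetylated histone H3 peptide from BAZ2B by AlphaScreen, using 50 nM protein, 50 nM peptide and 10 ug/mL streptavidin donor plus Ni-chelate acceptor beads.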
JMJD2A Tudor inh = JMJD2A Tudor domain (human) inhibition | O75164 | AlphaScreen JMJD2A-Tudor / H3K4me3 peptide binding | Potency, µM (top dose mostly 114 µM), for inactives: at the top dose activity change, negative = inhibition, actives largely listed as inhibitors | hit rate 4.4% among 390,000 | AID 504339; further: on the % scale 0 is the no-effect control and ±100 the full control effect; nearly all actives have a fitted effect of over 50% in size
G9a block = inhibitors of human histone lysine methyltransferase G9a; G9a H3K9 monomethylation, AlphaScreen, 2 h; Q96KQ7; Potency, µM (titrated, usually from 102 µM), for the others: at the highest dose activity, negative = inhibition, usual class: inhibitors; hit rate 8.8% among 350,000; AID 504332; further: on the % scale 0 is the no-effect control and ±100 the full control effect; nearly all actives have a fitted effect of over 75% in size
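Enzyme 20 nM + cpd, 15 min RT; add b-H3K9 pep 500 nM / SAM 20 uM; 2 h RT; anti-H3K9me1 Ab 0.5 ug/mL + SA donor / anti-rabbit acceptor beads 20 ug/mL each, 10 min; AlphaScreen read.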
An asterisk follows results filed as active; ? = inconclusive; . = no result given; [ ] = another dose, or the depositor's remark. The call rests on the fitted dose curve; in most records, active means well fitted curve in the direction sought with a large enough effect; inconclusive means small, poorly fitted or top-dose-only effect, or another doubt; inactive means no such curve, though single readings can be large; an effect the other way counts as inactive or inconclusive. Potency means the concentration at half of the fitted maximal effect.

SMILES	PLK1 PBD block	Sfp PPTase inh	HP1b binding inh	BAZ2B block	JMJD2A Tudor inh	G9a block
Cc1ccc(NCCNc2ccc(C)cc2)cc1	1%	12%	-41%	.	22µM*	?
CCOc1ccc(NS(=O)(=O)c2cc(C(=O)N3CCN(c4ccccc4O)CC3)ccc2Cl)cc1	4%	.	7%	?	-27%	?
COc1cccc(-n2cc3c(=O)n(C)c(=O)n(C)c3c2)c1	-7%	-15%	27%	?	-6%	35µM*
O=C(O)/C(=C/c1ccco1)c1ccccc1	.	22µM*	.	-11%	.	?
CCOc1ccc(C(=S)NC2CCCCC2)cc1	27µM*	6%	-20%	-20%	-9%	10µM*
O=[N+]([O-])c1ccc(Sc2n[nH]c(-c3ccncc3)n2)nc1	-7%	?	36%	-1%	-9%	45µM*
Cc1ccc2c(c1)cc(CN(Cc1cccs1)C(=O)c1ccco1)c1nnnn12	8.4µM*	2%	?	1%	28µM*	10%[59 µM]
Cc1ccc(NC(=O)CN2C(=O)CSc3ccc(S(=O)(=O)N4CCCC4)cc32)c(C)c1	.	.	15%	?	-15%	-24%[59 µM]
CCCN1C(=O)/C(=C/c2ccc(OCc3ccc(C(=O)O)cc3)c(OC)c2)NC1=S	-24%	.	16%	.	-29%	.
Cc1ccc(S(=O)(=O)N2c3ccccc3NC(=O)CC2C)cc1 (stereo unspecified)	1%	7%	20%	8%	-10%	20%[59 µM]
COc1ccc(N2CCN(C(=O)c3ccc(CNS(=O)(=O)c4cccc(OC)c4)cc3)CC2)cc1	0%	21%	-18%	?	?	?
CCOC(=O)Cn1c(COc2ccccc2OC)[n+](C)c2ccccc21	0%	.	48%	.	-1%	.
Cc1cc(C)nc(SCc2csc(N)n2)n1	-19%	35µM*	35%	-21%	4%	50µM*
Cc1cc(-c2nsc(=O)o2)c(S(C)(=O)=O)s1	3.8µM*	-84%	?	0%	?	2µM*
COc1cccc(CNC(=O)C2CCN(S(=O)(=O)c3c(C)noc3/C=C/c3cccs3)CC2)c1	.	.	22%	.	-14%	10%[59 µM]
CCCn1c(-c2ccc(F)cc2)nc2c(NC(C)CN(C)C)nc(C)nc21 (stereo unspecified)	.	23%	.	.	.	.
Cc1ccc(NCCc2ccc(C)nc2)cc1	-7%	11%	-8%	-19%	-34%	50µM*
CCOC(=O)c1c(C)[nH]c(C)c1C(=O)COC(=O)/C=C/c1ccccc1[N+](=O)[O-]	-5%	.	?	.	89µM*	.
O=C1C(CCCNC(=S)NCc2ccccc2)NC(=S)N1Cc1ccccc1 (stereo unspecified)	-7%	6%	-3%	?	-31%	50µM*
O=c1[nH]c2ccccc2c(O)c1SCCO	-6%	79µM*	7%	50µM*	22µM*	.
COc1ccc(CCC(=O)N2CCN(c3ccc(OC)cc3)CC2)cc1	-2%	9%	-5%	?	-35%	?
COc1ccccc1CNc1ncncc1-c1ccc(N(C)C)cc1	.	-6%	.	.	.	.
Cc1cccn2c(=O)c(/C=C3\SC(=S)NC3=O)c(NCCCN3CCOCC3)nc12	14%	4µM*	20%	-37%	-16%	13µM*
Cc1ccc(C(=O)Nc2cccc(C(=O)N/N=C/c3ccc(O)cc3)c2)cc1	-7%	-1%	11%	-6%	-23%	5%[59 µM]
C/C(=N\Nc1ncc(Cl)cc1Cl)c1ccc(N2CCOCC2)cc1	-1%	25µM*	21%	50µM*	-1%	56µM*
